Results from PubChem BioAssay (EPA / NIEHS).
Several values for one entry are separate records, joined by “and”; a condition that tells them apart may be missing. Equal values may be shown once. A structure can be active in one record and inactive in another. Activity calls are given as the source filed them. Rule for the calls: active = hit-call score of the fitted dose curve at least 0.9, where 1 is the maximum; inconclusive = response in the unintended direction; inactive = score below 0.9.

The molecules below were run on rat CYP2B1, gene 24300 (assay: NVS_ADME_rCYP2B1: NovaScreen (NVS) CYP450-related Enzyme Activity (ADME) Assay for rat CYP2B1 (AID 2283117)).
Experimental: NVS_ADME_rCYP2B1 is a biochemical, single-readout assay that uses extracted gene-proteins in a cell-free assay. Measurements were taken 0.75 hour after chemical dosing in a 96-well plate.NVS_ADME_rCYP2B1 is one of one assay component(s) measured or calculated from the NVS_ADME_rCYP2B1 assay. It is designed to make measurements of enzyme activity, a form of enzyme reporter, as detected with fluorescence intensity signals by Fluorescence technology.Data from the assay component NVS_ADME_rCYP2B1 was analyzed into 1 assay endpoint. This assay endpoint, NVS_ADME_rCYP2B1, was analyzed in the positive analysis fitting direction relative to Acetonitrile as the negative control and baseline of activity. Using a type of enzyme reporter, loss-of-signal activity can be used to understand changes in the enzymatic activity as they relate to the gene Cyp2b1. Furthermore, this assay endpoint can be referred to as a primary readout, because this assay has produced multiple assay endpoints where this one serves a enzymatic activity function. To generalize the intended target to other relatable targets, this assay endpoint is annotated to the cyp intended target family, where the subfamily is xenobiotic metabolism.
Binding assays used specific radioligands (tritiated, iodinated) with non-radioactive competitive displacement ligands in agonist or antagonist protocols (as indicated) and various reference compounds and inhibitors to titrate specific binding to receptors and transporters. Most enzyme assays (CYPs, kinases, phosphatases, proteases, HDACs) used recombinant protein and specific substrates (fluorescence mostly, some colorimetric and radioactive) and inhibitors, followed by a biochemical separation of substrate and product. All assays for the biochemical HTS were initially run in duplicate at a single concentration (10 uM for CYP450 assays and 25 uM for all others). Assay-chemical combinations meeting a pre-defined threshold (e.g., 30% inhibition and other criteria defined below) were then run in singleton concentration-response format with maximum concentration of 20 uM for CYPs and 50 uM for all others. Each assay was run with positive and negative controls, and concurrent controls on every plate. The follow-up (secondary) screen tested active chemical-pairs in concentration series, as well as a few additional assays not tested in the primary screen, some selected negative inactives, and several cases re-run in the concentration series for confirmatory purposes.

Row | SMILES | outcome | AC50
1 | O=c1c(-c2ccc(O)cc2)coc2cc(O)cc(O)c12 | inactive | –
2 | C[C@]12CC[C@@H]3c4ccc(O)cc4CC[C@H]3[C@@H]1CC[C@@H]2O | – | 14.1 µM (active)
3 | C=CCOC(Cn1ccnc1)c1ccc(Cl)cc1Cl (stereo not drawn) | – | 0.0108 µM (active)
4 | NC(=NCCCCCCN=C(N)/N=C(\N)Nc1ccc(Cl)cc1)/N=C(\N)Nc1ccc(Cl)cc1 | – | 5.93 µM (active)
5 | Oc1ccc(C(c2ccc(O)cc2)C(Cl)(Cl)Cl)cc1 | – | 9.18 µM (active)
6 | CCCCCCC(C)OC(=O)COc1nc(F)c(Cl)c(N)c1Cl (stereo not drawn) | – | 6.09 µM (active)
7 | N#CSCSc1nc2ccccc2s1 | – | 3.96 µM (active)
8 | CCN(CC)CCOc1ccc(C(=C(Cl)c2ccccc2)c2ccccc2)cc1 | inactive | 7.35 µM (active) and 7.71 µM (active)
9 | CCCCOC(=O)C(C)Oc1ccc(Oc2ccc(C(F)(F)F)cn2)cc1 (stereo not drawn) | inactive | –
10 | C#CCOC(=O)[C@@H](C)Oc1ccc(Oc2ncc(Cl)cc2F)cc1 | – | 1.36 µM (active)
11 | C#C[C@]1(O)CC[C@H]2[C@@H]3CCc4cc(O)ccc4[C@H]3CC[C@@]21C | – | 2.5 µM (active) and 4.16 µM (active) and 1.77 µM (active)
12 | Cc1cc(O)cc(C)c1Cl | – | 16.7 µM (active)
13 | CC(=O)O[C@]1(C(C)=O)CC[C@H]2[C@@H]3C=C(Cl)C4=CC(=O)[C@@H]5C[C@@H]5[C@]4(C)[C@H]3CC[C@@]21C | inactive | –
14 | CC(=O)[C@H]1CC[C@H]2[C@@H]3CCC4=CC(=O)CC[C@]4(C)[C@H]3CC[C@]12C | inactive | –
15 | CCCCCCCCCCCCCC[P+](CCCC)(CCCC)CCCC | – | 6.5 µM (active)
16 | BrC1CCC(Br)C(Br)CCC(Br)C(Br)CCC1Br (stereo not drawn) | inactive | –
17 | CC(C)(C)[C@@H](O)[C@@H](Cc1ccc(Cl)cc1)n1cncn1 | – | 1.35 µM (active)
